# RGS12 GoLoco inh: inhibitors of human Gai1-RGS12 GoLoco interaction (red fluorophore) | AID 880 | P63096 | Gai1:RGS12 GoLoco peptide FP, rhodamine, 10 min | 230,000 tested, 0.44% active | Potency, µM (highest dose often 61.6 µM), for inactives: at the top dose activity, negative = inhibition, hits mostly inhibitors; active = well fitted inhibition curve with a large enough effect, not every such curve was filed as active; inactive = no such curve, though single readings can be large or run the other way; note: potency is the fitted concentration of half-maximal effect; % is set by controls: 0 for no effect and ±100 for the full control effect; nearly all actives have a fitted effect of over 30% in size
# Target sequence (P63096 whole entry, looked up): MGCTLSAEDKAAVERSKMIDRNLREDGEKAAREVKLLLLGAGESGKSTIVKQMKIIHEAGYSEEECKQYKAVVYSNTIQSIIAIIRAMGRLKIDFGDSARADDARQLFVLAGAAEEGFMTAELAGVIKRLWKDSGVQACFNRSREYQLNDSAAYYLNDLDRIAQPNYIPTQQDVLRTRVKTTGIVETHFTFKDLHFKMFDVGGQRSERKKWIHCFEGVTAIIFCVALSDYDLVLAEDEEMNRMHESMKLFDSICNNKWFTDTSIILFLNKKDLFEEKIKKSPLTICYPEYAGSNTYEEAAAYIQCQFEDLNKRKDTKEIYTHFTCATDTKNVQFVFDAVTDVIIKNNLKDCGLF
# HttQ103 aggreg: mutant huntingtin aggregation inhibition; PC12 HttQ103-GFP aggregates, Acumen cytometry, 40 h; Potency, µM (doses to about 46.1 µM), without a hit: at the highest dose activity change, negative = inhibition, actives largely listed as inhibitors; 220,000 tested, 1.1% active; active = well fitted curve in the direction sought with a large enough effect; inconclusive = small, poorly fitted or top-dose-only effect, or another doubt; inactive = no such curve, though single readings can be large; an effect the other way counts as inactive or inconclusive; note: potency is the fitted concentration of half-maximal effect; % is set by controls: 0 for no effect and ±100 for the full control effect; nearly all actives have a fitted effect of over 60% in size
#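 Inducible Q103 Huntingtin exon 1–GFP PC12 line, 1500 cells/well in phenol red free DMEM with 5% equine and 5% calf serum. Tebufenozide 100 nM induced expression; compounds titrated; aggregates quantified by cytometry.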
# PNC assembly inh: inhibitors of perinucleolar compartment assembly. PC3M PTB-GFP, PNC prevalence imaging, 16 h; active compounds read low. activity change (PNC), negative = inhibition, % at 10 µM. 140,000 tested, 3.1% active;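 active = readout at or below -70, meaning at least 70% loss of cells showing the perinucleolar compartment, a nuclear body marking cancer cells; inconclusive = readout between -30 and a set limit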;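 note: plate controls were DMSO wells for no effect and camptothecin positive control wells for full effect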
#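 PC3M cells stably expressing PTB-GFP, 750–1000 cells/well, treated 16 h at 37 °C with compound (23 nl of library stock), in duplicate. After paraformaldehyde fixation and Hoechst stain, imaged at 20x; PNC prevalence scored by image analysis.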
# HPGD inh: HPGD (human) dehydrogenase inhibition. P15428. purified HPGD, NADH fluorescence kinetic, PGE2 substrate. Potency, µM, inactives show at the highest dose activity change, negative = inhibition, hits mostly inhibitors. 150,000 tested, 4.3% active. AID 894; note: potency is the fitted concentration of half-maximal effect; % is set by controls: 0 for no effect and ±100 for the full control effect
# Target sequence (P15428 whole entry, looked up): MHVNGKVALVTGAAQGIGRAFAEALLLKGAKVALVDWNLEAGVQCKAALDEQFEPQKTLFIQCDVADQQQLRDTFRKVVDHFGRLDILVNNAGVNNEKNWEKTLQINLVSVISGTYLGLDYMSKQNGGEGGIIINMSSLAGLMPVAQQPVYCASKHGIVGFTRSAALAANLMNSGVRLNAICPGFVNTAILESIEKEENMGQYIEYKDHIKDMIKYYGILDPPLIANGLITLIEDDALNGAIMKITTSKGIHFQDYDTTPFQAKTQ
#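 20 nM HPGD preincubated 15 min at room temperature with compound in 50 mM Tris-HCl pH 8, 0.01% Tween 20. Started with 1 mM NAD+ and 30 uM prostaglandin E2; NADH fluorescence (360/450 nm) read 5 times over 30-s intervals, last minus first.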
# ALDH1A1 block: ALDH1A1 (human) enzyme inhibition; AID 1030; Purified ALDH1A1, NADH fluorescence, propionaldehyde substrate; Potency, µM (titrated, usually from 75.3 µM), for inactives: at the highest dose activity, negative = inhibition, usual class: inhibitors; 220,000 tested, 7.3% active;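 note: potency is the fitted concentration of half-maximal effect; plate controls were no enzyme wells and a reference inhibitor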
# HTT ATP protect: Huntington cell model cytoprotection by ATP luminescence. PC12 HTT-Q103 induced, cytoprotection, ATP luminescence, 40 h. Potency, µM (titrated, usually from 56.4 µM), for inactives: cytoprotection (ATP increase), hits mostly activators. 230,000 tested, 0.14% active; active = well fitted curve in the direction sought with a large enough effect; inconclusive = small, poorly fitted or top-dose-only effect, or another doubt; inactive = no such curve, though single readings can be large; an effect the other way counts as inactive or inconclusive; note: potency is the fitted concentration of half-maximal effect; % of control where 0% means no effect; nearly all actives have a fitted effect of over 45% in size
#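 Cells were plated at 1500 per well in phenol red-free DMEM with 5% equine and 5% calf serum. Tebufenozide (100 nM final) and compounds were added, then ATPlite reagent, and luminescence was read.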
# An asterisk follows results filed as active; ? = inconclusive; nt = no result given; [ ] = dose if it differs, or a comment. A selection: hits, their analogues and other compounds. The true share with any hit is near 11%. Unless noted, calls come from the whole dose curve; as a rule, active = well fitted inhibition curve with a large enough effect (not every such curve was filed as active); inconclusive = small, poorly fitted or top-dose-only effect, or another doubt; inactive = no such curve, though single readings can be large or run the other way.
SMILES,RGS12 GoLoco inh,HttQ103 aggreg,PNC assembly inh,HPGD inh,ALDH1A1 block,HTT ATP protect
Cc1ccc2nc(SC(C)C(=O)N3CC(C)OC(C)C3)[nH]c2c1 (stereo not given),6%,7%,nt,nt,-2%,-3%[10 µM]
CC(C)CCn1nnnc1CN1CCN(C(c2ccccc2)c2ccccc2)CC1,-12%,?,nt,nt,14µM*,-53%
COC(=O)c1ccc(C(/C=C/[C@@H](C)C(=O)NCCN2CCCC2)NC(=O)OCc2ccccc2)cc1 (stereo not given in full),6%,nt,nt,-8%,-7%,-3%
Cc1ccc(NC(=O)CSCc2n[nH]c(=O)[nH]2)c(Br)c1,10%,-1%,nt,nt,10%,-44%
O=C(NCc1ccco1)c1cccc(NS(=O)(=O)c2ccccc2F)c1,16%,1%,-10,-15%,3.5µM*,21%[10 µM]
COc1ccc(/C=C2\SC(=O)N=C2N)cc1OC,15%,-12%,-6,-30%,8%,-10%[10 µM]
COc1cccc(CC(=O)Nc2nc3c(s2)C(=O)CC(C)(C)C3)c1,-11%,-36%,nt,nt,1.3µM*,-13%
O=C(c1cc(C(F)(F)F)cc(C(F)(F)F)c1)N1CCC[C@@]2(CCN(Cc3nccs3)C2)C1,-2%,nt,nt,1%,1%,?
O=c1c2c3c(sc2n(CCN2CCOCC2)c(=O)n1Cc1ccco1)CCCCC3,8%,?,-28,-14%,7.9µM*,6%
C=CC[C@@H]1C=C[C@@H](O/N=C(/C)CCC(=O)OC[C@@H]2O[C@H](c3ccccc3)C=C[C@@H]2Oc2ccc(OC)cc2)[C@@H](CO)O1,nt,nt,nt,nt,3%[13.5 µM],?
O=C(c1cccc(C(F)(F)F)c1)N1CCCCCC1,12%,-28%,-6,?,12%,27%[10 µM]
CNCC(=O)NCC(=O)N[C@@H](Cc1ccccc1)C(=O)N[C@@H](CC(C)C)C(=O)O,8%,nt,nt,nt,-4%,-14%
CCOc1ccc(NC(=S)Nc2cc(C)[nH]n2)cc1,4%,3%,nt,nt,14µM*,18%[10 µM]
C[C@@H](N1CCOCC1)[C@@](O)(c1ccccc1)c1ccccn1,1%[14.2 µM],nt,nt,-2%,1%[13.5 µM],-5%[10 µM]
O=C1SCC(c2ccc(Cl)cc2Cl)=NN1Cc1nnc(-c2ccccc2)o1,9%,?,24,32µM*,-7%,17%[10 µM]
N#Cc1cccc(NC(=O)N2CCC3(CC2)CCN(C(=O)c2ccco2)CC3)c1,3%,nt,nt,-9%,10µM*,?
C[n+]1cccc(CNC(=O)/C=N/O)c1,14µM*,12%,-9,6%,1%,-44%
Oc1ccc(CNc2ccc(F)cc2)c2cccnc12,1%,-8%,9,-18%,8.9µM*,-38%
CC(NC(=O)c1cc(S(=O)(=O)N(C)C)ccc1N1CCCC1)C1CC2CCC1C2 (stereo not given),27%,3%,nt,nt,6%,-35%
Nc1sccc1C(=O)c1ccc(Cl)cc1,6%,-19%,?,-15%,3%,-27%[10 µM]
Cc1nc2cnc(OCc3ccccc3)nc2n(CCc2ccccc2)c1=O,-1%,nt,nt,nt,?,6%
O=C(CCN1CCc2ccccc2CC1)c1ccc2c(c1)OCCO2,-7%,?,7,-21%,0.11µM*,-149%
O=c1oc2ccccc2c(Nc2cccc3cccnc23)c1[N+](=O)[O-],15%,11%[9.22 µM],nt,nt,-16%,-37%[1.9 µM]
CC(C)C1CCC(C(=O)NC(Cc2ccccc2)C(=O)O)CC1 (stereo not given),20µM*,-9%,nt,-3%,-2%,?
CC(C)(C)CC(C)(C)c1ccc(O)c(C[N+](C)(C)[O-])c1,3%[14.2 µM],nt,nt,-15%,-9%[13.5 µM],3%[10 µM]
SMILES,RGS12 GoLoco inh,HttQ103 aggreg,PNC assembly inh,HPGD inh,ALDH1A1 block,HTT ATP protect
CC1(C)OC(=O)N(CCc2ccccc2)C1(C)O (stereo not given),1%,-4%,-21,-12%,2%,-7%
CCCCN(CCCNC(=O)CN1C(=O)COc2ccccc21)c1ccccc1,-8%,?,?,-16%,13µM*,-4%[10 µM]
CCOc1ccccc1NC(=O)c1cccc(NC(=O)c2ccco2)c1,14%,5%,-86*,-12%,2%,-22%[10 µM]
Cc1ccc(S(=O)(=O)NNC(=O)c2sccc2-n2cccc2)cc1,4%,5%,?,-7%,10µM*,11%
CCC1=C2CC[C@H]3C(=O)N(CC)C(=O)[C@H]3[C@H]2[C@@]2(C)C(=NCCc3c[nH]c4ccccc34)OC(=O)N2C1=O,6%,nt,nt,-9%,-2%,?
NC(C(=O)NC1C(=O)N2C(C(=O)O)=C(Cl)CSC12)c1ccccc1 (stereo not given),-15%,nt,nt,?,16µM*,-38%
Cc1[nH]n(-c2ccccc2)c(=S)c1C=Nc1ccc([N+](=O)[O-])cc1,13µM*,27%,118,3.5µM*,5.6µM*,21%[10 µM]
CCn1c2ccccc2c2nnc(SCC(=O)NCc3cccs3)nc21,1%,12%,21,-15%,-2%,-23%[10 µM]
COc1ccc(N2CCN(C(=O)c3ccc(Br)cc3)CC2)c([N+](=O)[O-])c1,3%,-25%,nt,nt,13µM*,?
COC(=O)C1=CN(c2cccc(C)c2)C=C(C(=O)OC)C1c1cc(OC)c(O)c([N+](=O)[O-])c1,8%,2%,?,16µM*,-1%,-55%
Cc1cc(C)nc(SCC(=O)Nc2ccc(S(=O)(=O)Nc3onc(C)c3C)cc2)n1,3%,21%,35,-5%,26%,13%
COC1=C/C(=C/c2c(N)n3nc(-c4ccc(C)cc4)sc3nc2=O)C=CC1=O,132%,11%[9.22 µM],nt,nt,1.1µM*,-10%[10 µM]
CC(/C=N/NC(=O)Cn1cnc2c1c(=O)n(C)c(=O)n2C)=C\c1ccco1,-6%,-1%[9.22 µM],nt,nt,22µM*,-2%[10 µM]
COc1ccc(OCC(=O)c2c(O)c3ccccc3oc2=O)cc1,-28%,21%,-6,22µM*,?,-5%
CCC(=O)N(C1=C(NC(C)C)C(=O)c2ccccc2C1=O)C(C)C,-8%,-3%[9.22 µM],nt,nt,?,-4%[10 µM]
CC(C)n1c(=S)[nH]c2cc(Cl)ccc21,-43%,16%[9.22 µM],nt,nt,nt,10%[10 µM]
O=C(Cn1cnc2sc(-c3ccccc3)cc2c1=O)NCc1ccccc1,-2%,-9%,43,-21%,13%,-98%
CCN(c1cccc(C)c1)S(=O)(=O)c1ccc2c(c1)CCN2C(C)=O,6%,-19%,29,-13%,8%,-43%
CC(=O)c1cc(F)c(N2CCN(CCC#N)CC2)cc1C,9%,-9%,25,-13%,28µM*,0%[10 µM]
CC(C)NC(=O)NC(=O)COC(=O)c1ccc(OC(F)(F)F)cc1,-3%,3%,-89*,-14%,7%,nt
